# Measured values: PubChem BioAssay AID624094 (National Center for Advancing Translational Sciences (NCATS), 2012)
# Results filed as inconclusive are left out. Unmarked numbers belong to inactive results. Activity calls are given as the source filed them. Calls come from the whole dose curve; as a rule, active = well fitted inhibition curve with a large enough effect; inconclusive = small, poorly fitted or top-dose-only effect; inactive = flat fitted curve, though single readings scatter.
# Biological target: Dual specificity protein kinase CLK4 (Homo sapiens) (UniProt Q9HAZ1)
# Sequence (Q9HAZ1 whole entry, looked up): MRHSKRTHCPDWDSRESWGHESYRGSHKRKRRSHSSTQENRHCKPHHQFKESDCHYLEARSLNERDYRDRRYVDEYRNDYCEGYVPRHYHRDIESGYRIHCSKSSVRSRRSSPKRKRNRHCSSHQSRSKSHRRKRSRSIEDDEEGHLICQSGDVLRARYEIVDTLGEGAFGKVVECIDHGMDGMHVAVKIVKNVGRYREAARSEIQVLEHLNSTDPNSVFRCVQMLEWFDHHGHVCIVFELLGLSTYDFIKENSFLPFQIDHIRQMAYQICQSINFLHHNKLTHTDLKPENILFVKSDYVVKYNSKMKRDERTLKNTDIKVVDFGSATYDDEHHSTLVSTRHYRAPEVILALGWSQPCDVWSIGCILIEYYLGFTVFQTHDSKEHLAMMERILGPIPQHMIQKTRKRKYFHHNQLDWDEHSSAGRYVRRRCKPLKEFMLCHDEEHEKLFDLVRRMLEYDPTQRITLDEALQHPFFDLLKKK
# Assay: Confirmation Assay for Inhibitors of Clk4 (Kinase-Glo Assay): KU probe
# Settings: recombinant Clk4, Kinase-Glo ATP luminescence; series mostly up to 76.9 µM; activity, negative = inhibition: at the top concentration
# Protocol: NIH Molecular Libraries Probe Production Centers Network [MLPCN] NIH Chemical Genomics Center [NCGC] MLPCN Grant: 1R03MH084827-01 Assay Submitter (PI): Tom Misteli NCGC Assay Overview: Clk4 (Invitrogen, cat# PV3839) was assayed using ATP and the RS repeat peptide (AnaSpec cat # 61722) as substrates. Following the Clk4 reaction, the remaining ATP levels were detected using Promega Kinase-Glo technology wherein the remaining ATP from the kinase reaction is detected using Ultra-Glo luciferase and D-luciferin which generates a bioluminescence signal from the ATP.
# NCGC Assay Protocol Summary: Two uL/well of substrate-buffer solution (100 uM RS peptide, 1 uM ATP, 25 mM Tris pH7.5, 10 mM MgCl2, 0.5 mM EGTA, 2.5 mM DTT, 0.01% Triton X-100 final concentration) was dispensed into 1536-well, assay plates (Greiner, solid white medium-binding plates) with Aurora Discovery BioRAPTR Flying Reagent Dispenser (FRD; Beckton-Dickenson). Using a Kalypsys pin tool equipped with a 1536-pin tool, 23 nL of compound solution was transferred to the assay plate. One uL/ well Clk4-buffer solution (25 nM Clk4, 25 mM Tris pH 7.5, 10 mM MgCl2, 0.5 mM EGTA, 2.5 mM DTT, 0.01% Triton X-100, final concentrations) was then added using the FRD yielding a total kinase reaction volume of 3 uL/ well. After 4.5 hours of room temperature incubation, 3 uL Kinase-Glo reagent was added for a final assay volume of 6 uL/ well. Luminescence was detected with the ViewLux plate reader (Perkin Elmer, Waltham, MA) after 5 min incubation using a 5 second exposure time and 2x binning.
SMILES,Potency,"activity, negative = inhibition"
Cc1c(-c2ccnc(NCc3ccc(Cl)cc3)n2)sc(=O)n1C,0.0582 µM (active),
Clc1cc(Cl)cc(CNc2ncncc2-c2ccc3c(c2)OCO3)c1,0.13 µM (active),
O=C(O)c1ccc(-c2ccc3ncnc(NCc4nccs4)c3c2)o1,0.923 µM (active),
CCN(C)c1ncnc2ccc(-c3ccc4c(c3)OCO4)cc12,0.0368 µM (active),
c1nc(NCC2CC2)c2cc(-c3ccc4c(c3)OCO4)ccc2n1,0.0328 µM (active),
c1cncc(CNc2cc(-c3ccc4c(c3)OCO4)ncn2)c1,6.54 µM (active),
Cc1c(-c2ccnc(NCc3cccnc3)n2)sc(=O)n1C,0.0463 µM (active),
Fc1cncc(CNc2ccnc(-c3ccc4c(c3)OCO4)n2)c1,8.23 µM (active),
c1cc(-c2ccoc2)nc(-c2ccoc2)n1,5.82 µM (active),
Fc1ccc(CNc2ccnc(-c3ccc4c(c3)OCO4)n2)cc1F,18.4 µM (active),
c1nc(NCCC2CCCO2)c2cc(-c3ccc4c(c3)OCO4)ccc2n1 (stereo not given),0.0519 µM (active),
c1nc(NCC2CCCCC2)c2cc(-c3ccc4c(c3)OCO4)ccc2n1,0.0654 µM (active),
CN(C)c1ccc(-c2nccc(NCc3cccs3)n2)cc1,9.23 µM (active),
Fc1cc(CNc2ccnc(-c3ccc4c(c3)OCO4)n2)ccc1Cl,13 µM (active),
Cc1noc(C)c1-c1ncccn1,,-5.28%
Brc1ccc(CNc2nccc(-c3ccc4c(c3)OCO4)n2)cc1Br,0.0823 µM (active),
Cc1noc(C)c1-c1nccc(NCc2ccc(Cl)cc2)n1,,-9.2%
CC(=O)c1ccc(-c2ccc3ncnc(NCc4ccc(C)o4)c3c2)o1,0.13 µM (active),
c1cc(-c2ccc3c(c2)OCO3)nc(Nc2ccc3c(c2)OCO3)n1,0.116 µM (active),
c1cncc(CNc2nccc(-c3ccc4cn[nH]c4c3)n2)c1,0.0412 µM (active),

SMILES,Potency,"activity, negative = inhibition"
COc1cccc(-c2ccnc(NCc3ccc(Cl)c(Cl)c3)n2)c1,3.68 µM (active),
CN(C)c1ccc(-c2nccc(NCc3ccc(Cl)cc3)n2)cc1,,-6.08%
O=C(O)c1ccc(-c2ccc3ncnc(NCC4CCCO4)c3c2)o1 (stereo not given),0.654 µM (active),
COc1cccc(-c2ncccn2)c1,14.6 µM (active),
c1nc(NCC2CCCCO2)c2cc(-c3ccc4c(c3)OCO4)ccc2n1 (stereo not given),0.0292 µM (active),
COc1cccc(-c2nccc(NCc3ccc(C)cc3)n2)c1,23.2 µM (active),
COc1ccc(-c2ccnc(NCc3ccc(Cl)c(Cl)c3)n2)cc1,0.184 µM (active),
Clc1cncc(CNc2ccnc(-c3ccc4c(c3)OCO4)n2)c1,16.4 µM (active),
CC(C)(C)CNc1ncnc2ccc(-c3ccc(C(=O)O)o3)cc12,0.463 µM (active),
Clc1ccc(CNc2nccc(-c3ccc4cn[nH]c4c3)n2)cc1Cl,5.82 µM (active),
Clc1ccc(CNc2ccnc(-c3ccc4c(c3)OCO4)n2)cc1Cl,13 µM (active),
c1nc(NC[C@@H]2CCCO2)c2cc(-c3ccc4c(c3)OCO4)ccc2n1,0.0292 µM (active),
Fc1ccc(CNc2ccnc(-c3ccc4c(c3)OCO4)n2)cc1Cl,5.19 µM (active),
CCCN(C)c1ncnc2ccc(-c3ccc4c(c3)OCO4)cc12,0.0582 µM (active),
c1coc(CNc2ncnc3ccc(-c4ccc5c(c4)OCO5)cc23)c1,0.0463 µM (active),
c1nc(NCC2CCOC2)c2cc(-c3ccc4c(c3)OCO4)ccc2n1 (stereo not given),0.0582 µM (active),
Clc1ccc(CNc2nccc(-c3ccc4c(c3)OCO4)n2)cc1Cl,0.0412 µM (active),
c1cncc(CNc2nccc(-c3ccc4c(c3)OCO4)n2)c1,0.0232 µM (active),
c1cc(CNc2ccnc(-c3ccc4c(c3)OCO4)n2)ccn1,16.4 µM (active),
CN(CC1CCCCC1)c1ncnc2ccc(-c3ccc4c(c3)OCO4)cc12,0.184 µM (active),
